Source: PubChem BioAssay (National Center for Advancing Translational Sciences (NCATS))
Compounds with a hit are over-represented: about 2.6% of the library has one in this group of screens.
LT uptake inh: blocks cellular internalization of anthrax lethal toxin | Cells, anthrax lethal toxin internalization, FRET ratio (460/530) | Potency, µM (series often up to 40 µM), hits mostly inhibitors | actives 0.67% (n = 70,000); also: nearly all actives have a fitted effect of over 50% in size
AmpC det inh: blocks E. coli AmpC beta-lactamase in presence of detergent; Potency, µM (titrated, usually from 28.7 µM); AID 584; actives 0.09% (n = 71,000); purified AmpC, nitrocefin hydrolysis with detergent; P00811; active = well fitted curve in the direction sought with a large enough effect; inconclusive = small, poorly fitted or top-dose-only effect
Target sequence (P00811 whole entry, looked up): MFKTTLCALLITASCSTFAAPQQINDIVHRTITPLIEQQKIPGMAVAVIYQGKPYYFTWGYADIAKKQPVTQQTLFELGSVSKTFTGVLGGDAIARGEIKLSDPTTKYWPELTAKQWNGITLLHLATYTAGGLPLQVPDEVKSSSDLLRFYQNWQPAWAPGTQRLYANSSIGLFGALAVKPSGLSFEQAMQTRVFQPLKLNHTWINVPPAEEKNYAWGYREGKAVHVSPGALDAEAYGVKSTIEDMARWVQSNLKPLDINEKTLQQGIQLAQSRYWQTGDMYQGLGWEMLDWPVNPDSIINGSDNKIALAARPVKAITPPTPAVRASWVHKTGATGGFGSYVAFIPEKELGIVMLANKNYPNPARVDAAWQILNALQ
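E. coli AmpC (5.3 nM) in 20 mM phosphate pH 7.0 with 0.01% Triton X-100, preincubated 15 min RT with compound; nitrocefin (2 uL of 800 uM stock) hydrolysis followed by 480 nm absorbance every 20 s over 4 min.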
AmpC inh no det: inhibitors of E. coli AmpC beta-lactamase without detergent. actives 1.8% (n = 71,000). P00811. Potency, µM (series often up to 28.7 µM). AmpC nitrocefin hydrolysis, absorbance 480 nm, no detergent. AID 585
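AmpC, 20 mM phosphate pH 7.0; 15 min cpd preinc, RT; start with nitrocefin (800 uM stock); A480 kinetic read, 20 s intervals, 4 min. No-enzyme wells = negative control.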
Prx2 Sm inh: blocks S. mansoni peroxiredoxin 2 enzymatic activity; Potency, µM; S. mansoni Prx2 activity coupled to TGR/GSH (TGR is thioredoxin glutathione reductase), NADPH fluorescence loss, qHTS; AID 448; actives 0.07% (n = 65,000)
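qHTS, coupled TGR/Prx2 format; 15 min compound preincubation at RT; reaction started with H2O2 (2.5 mM aliquot); kinetic NADPH fluorescence decrease, ex 365/em 450 nm.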
Of the large screens only hits and unclear results are named; the others gave an inactive call; ! = repeats disagree; [ ] = remark or other dose. Unless noted, calls follow the shape of the full dose curve.

Cc1ccn2cc(C(=O)Nc3ccc4c(c3)OCCO4)nc2c1	LT uptake inh 7.9µM
COc1ccc(S(=O)(=O)Cc2ccc(C(=O)N3CCOCC3)o2)cc1	AmpC inh no det 4µM[single pt active]
Cc1c(Cl)c(S(N)(=O)=O)cc2c1=NC=NS=2(=O)O	none
Cc1nc2ccc(S(=O)(=O)NCC(=O)N3CCC(N4CCCCC4)CC3)cc2s1	none
C[C@@]12CCC(=O)C=C1CC[C@H]1[C@@H]2[C@@H](O)C[C@]2(C)[C@@H]1CC[C@@]2(O)C(=O)COC(=O)C1CCCC1	none
Cc1ccn2cc(C(=O)Nc3ccccc3N3CCOCC3)nc2c1	LT uptake inh inconclusive
COc1ccc(N2CSC3=C(C#N)C(c4cccs4)CC(=O)N3C2)cc1 (stereo not given)	LT uptake inh inconclusive
CC(=O)Oc1ccc2cc(-c3nc4ccccc4n3C)c(=O)oc2c1	LT uptake inh inconclusive, Prx2 Sm inh 18
Cc1ccc(C2CC(c3ccccc3C)n3nc(N)nc3N2)cc1 (stereo not given)	AmpC inh no det 4µM[single pt active]
CCNc1ncc2nc(-c3ccccc3)c(=O)n(Cc3cccc(OC)c3)c2n1	LT uptake inh inconclusive
COc1cc2c(=O)n(Cc3ccco3)c(=O)n(CC(=O)c3cccc(Br)c3)c2cc1OC	AmpC det inh inconclusive, AmpC inh no det 6.3µM
Cn1cccc1C(=O)NC(=O)COC(=O)c1ccccc1Sc1ccccc1C#N	LT uptake inh inconclusive, AmpC inh no det 4µM
CC(C)CC(C(=O)Nc1oc(-c2ccco2)c(-c2ccco2)c1C#N)N1C(=O)c2ccccc2C1=O (stereo not given)	LT uptake inh inconclusive, AmpC inh no det 5µM
Cc1nc2ccccc2c2oc(C(=O)Nc3ccc4c(c3)OCCO4)cc12	LT uptake inh 0.79µM
CN(C)c1ncnc2ccc(-c3cccc(C#N)c3)cc12	AmpC det inh inconclusive, AmpC inh no det inconclusive
CC(C)=CCC/C(C)=C/COc1c2ccoc2cc2oc(=O)ccc12	LT uptake inh inconclusive, AmpC inh no det 13µM
Brc1ccc(Oc2ccc(Br)cc2Br)c(Br)c1	LT uptake inh inconclusive, AmpC inh no det 13µM (no result: Prx2 Sm inh)
COc1cccc(-c2ccc3ncnc(NCc4cnc(C)cn4)c3c2)c1	none
CCN1CCN(c2cc(C)c3cc(NC(=O)c4cncc(Br)c4)ccc3n2)CC1	LT uptake inh 25µM
Cc1noc(/C=C/N(C)C)c1S(=O)(=O)N1CCc2ccccc21	LT uptake inh inconclusive, AmpC inh no det 4µM[single pt active]
Cc1ccc2c(c1)NC(=O)C(CC(=O)O)O2 (stereo not given)	none
Cn1c(=O)oc2cc(S(=O)(=O)Nc3ccc4c(c3)OCCO4)ccc21	none
CCN1CCN(Cc2ccc(NC(=O)Nc3ccccc3Cl)cc2)CC1	AmpC inh no det 4µM[single pt active]
Cn1c(=O)oc2cc(S(=O)(=O)N3CCCC(C(=O)N4CCn5c4nc4ccccc45)C3)ccc21 (stereo not given)	AmpC inh no det 4µM[single pt active]
Cn1c(C(=O)Nc2ccc3c(c2)OCCO3)cc2c(=O)n(C)c3ccccc3c21	LT uptake inh inconclusive
CCOC(=O)N1CCN(c2c(NCCCOC(C)C)c(=O)c2=O)CC1	AmpC inh no det 4µM[single pt active]
Cc1noc(C)c1C(=O)Nc1nc(C23CC4CC(CC(C4)C2)C3)cs1	LT uptake inh 10µM
CC(=O)c1ccc(OCC(O)CN2C(C)CCCC2C)cc1 (stereo not given)	AmpC inh no det 4µM[single pt active]
O=S(=O)(c1ccccc1)N1CCC2(CC1)CN(c1ncccn1)C2	none
CN1C[C@@H](C(=O)N[C@]2(C)O[C@]3(O)[C@H]4CCCN4C(=O)[C@H](Cc4ccccc4)N3C2=O)C[C@H]2c3cccc4[nH]cc(c34)C[C@@H]21	none
COc1ccccc1S(=O)(=O)Cc1ccc(C(=O)N2CCOCC2)o1	AmpC inh no det 3.2µM[single pt active]
CC(C)(C)c1cc2c(O)c(c1)Cc1cc(C(C)(C)C)cc(c1O)Cc1cc(C(C)(C)C)cc(c1O)Cc1cc(C(C)(C)C)cc(c1O)Cc1cc(C(C)(C)C)cc(c1O)Cc1cc(C(C)(C)C)cc(c1O)Cc1cc(C(C)(C)C)cc(c1O)Cc1cc(C(C)(C)C)cc(c1O)C2	none
Cc1cc(=Nc2ccc3c(c2)c(N)cc(C)[n+]3C)nc(N)n1C	none
COC(=O)c1cc2sccc2n1CC(=O)N1CCCc2ccccc21	LT uptake inh 10µM
COC(=O)C/C=C\[C@@H](C)[C@@H](/C=N\OCC[C@@H]1C=C[C@H](OC(C)=O)[C@H](COC(C)=O)O1)OC	none (no result: AmpC det inh, AmpC inh no det, Prx2 Sm inh)
COC(=O)NC(/C(C(=O)OC)=C(\C)NCc1ccccc1)c1cccs1 (stereo not given)	none (no result: AmpC det inh, AmpC inh no det, Prx2 Sm inh)
Cn1c(=O)oc2cc(S(=O)(=O)N3CCC(C(=O)N4CCN(c5ccccc5)CC4)CC3)ccc21	none
CCOC(=O)C1=C(CS(=O)(=O)c2ccc(F)c(C)c2)NC(=O)NC1c1ccc(O)c(O)c1 (stereo not given)	AmpC inh no det 4µM[single pt active]
